# From PMC5540273 (PLoS ONE, 2017)
# System: AURKB
# Conditions: concentration: 1 μM,replicates: in singlicate; n = 1
# 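Also: KINOMEscan kinase panel screen.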
row,Structure (SMILES),%Inh
1,Cc1cccc2c(-c3ccncc3)c(-c3ccc(F)cc3)nn12.Cl [GW461487],0%
2,N#Cc1cccc(C(=O)NC2CCN(c3ccnc(Nc4ccc(F)cc4)n3)C2)c1 (stereo not drawn) [GSK1379708],0%
3,Cc1n[nH]c2cc(Nc3ccnc(Nc4cccc(CN5CCOCC5)c4)n3)ccc12 [GW682569],55%
4,Cn1cc(-c2cccc3c(N)c(C(N)=O)nnc23)cn1,27%
5,Nc1nccc(-c2ccc3c(N)n[nH]c3c2)n1 [GSK1034945],0%
6,C[C@@H]1CNc2c(sc3ccc4nc(-c5ccc(O)cc5)ccc4c23)C(=O)N1,24%
7,COc1cccc(C2=C(Nc3cccc(Cl)c3)C(=O)NC2=O)c1 [SB-341556],15%
8,CCn1c(-c2nonc2N)nc2cncc(Br)c21 [SB-738004],17%
9,COc1cc2c(Nc3ccc(NC(=O)c4ccccc4)cc3)ncnc2cc1OCCCN1CCOCC1 [GSK301329],95.6%
10,O=C1NCCc2[nH]c(-c3ccncc3)cc21,0%
11,Cc1ccc(Nc2ccnc(Nc3ccc4c(c3)CS(=O)(=O)C4)n2)cc1O.Cl [GW579362],85%
12,O=C(Nc1n[nH]c2cc(-c3ccco3)ccc12)C1CC1 [SB-737447],12%
13,CN(c1cccc(CNc2nc(Nc3ccc4c(c3)CC(=O)N4)ncc2C(F)(F)F)c1)S(C)(=O)=O,99.4%
14,Cc1ccc(C(=O)Nc2ccc(Oc3ccc4nc(NC(=O)C5CC5)cn4c3)c(F)c2)c(=O)n1-c1ccccc1,82%
15,COC(=O)c1cccc(NC(=O)NC2CCN(c3ccnc(NCc4ccc(F)cc4)n3)CC2)c1 [GSK1379860],0%
16,Cl.c1ccc(Oc2ccc(Nc3ccnc4cc(-c5ccc(CN6CCNCC6)o5)ccc34)cc2)nc1 [GW567142],77%
17,O=C(NCC1CC1)c1ccc(-c2cc(C(=O)NC3CC3)ccc2F)cc1 [GW810445],4%
18,C[C@@H](Oc1cc(-n2cnc3cc(-c4cnn(C)c4)ccc32)sc1C(N)=O)c1ccccc1Cl [GSK580432],90.6%
19,CC(C)c1nc(-c2cccc(NS(=O)(=O)c3ccccc3)c2)c(-c2ccnc(Nc3ccc4c(c3)CN(C)CC4)n2)s1 [GSK1649598],52%
20,C[C@@H](Oc1cc(-n2cnc3ccc(-c4ccncc4)cc32)sc1C(N)=O)c1ccccc1Cl [GSK483724],19%
21,CCn1c(-c2nonc2N)nc2cncc(CNC3CCNCC3)c21.Cl [SB-747651],23%
22,CC(C)S(=O)(=O)N1CCN(Cc2ccc3c(c2)nc(NC(=O)c2ccsc2)n3C[C@H](O)c2ccccc2)CC1 [GW635815],0%
23,COc1cc(Nc2nccc(N3CCC(NC(=O)c4cccc(C#N)c4)C3)n2)cc(OC)c1OC (stereo not drawn) [GSK1379751],36%
24,Cc1ccc(CC(=O)N2CCc3cc(-c4cn(C)c5ncnc(N)c45)ccc32)cc1 [GSK2634758],96.1%
